Results on 39 compounds are retold here after PubChem BioAssay (NCI).

Compounds without any hit were thinned out: in the full panel of roughly 79,000, 15% have a hit. A number with no mark means an inactive call. Activity calls are given as the source filed them. No stated cut-off is given here; in the data, active means growth inhibition above about 70%; inactive means the rest.

The nature of assay [1]: NCI Yeast Anticancer Drug Screen. Data for the rad50 strain (AID 155).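 Further: 0% = growth of vehicle-only cultures of the same strain.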 To be noted: S. cerevisiae rad50 strain growth inhibition; at 50.0 µM; active compounds read high. An outline of the steps:
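Vehicle-treated cultures provide the reference for the growth inhibition reported for compound-exposed, repair-deficient yeast.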

The nature of assay [2]: NCI Yeast Anticancer Drug Screen. Data for the mec2-1 strain (AID 157). Conditions: S. cerevisiae mec2-1 strain, at 50.0 µM, active compounds read high. The gist of the method: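 Readout is yeast growth inhibition, normalised to vehicle-treated controls, in the mec2-1 strain exposed to compound.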
Assay [3] is described as follows: NCI Yeast Anticancer Drug Screen. Data for the sgs1 mgt1 strain (AID 161).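 Further: 0% = growth of cultures given vehicle only.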 Conditions: S. cerevisiae sgs1 mgt1 strain, at 50.0 µM, active compounds read high. The gist of the method:
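Compounds are added to genetically altered yeast, and growth is compared with cultures given vehicle alone to give percent inhibition.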

Assay [4] in a line: NCI Yeast Anticancer Drug Screen. Data for the cln2 rad14 strain (AID 165).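 Further: 0% = growth equal to vehicle treated cultures.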 To be noted: S. cerevisiae cln2 rad14 strain, at 50.0 µM, active compounds read high. An outline of the steps: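 Relative to vehicle controls, growth inhibition of compound-treated cln2 rad14 yeast was recorded.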
Assay [5] in a line: NCI Yeast Anticancer Drug Screen. Data for the bub3 strain (AID 167). To be noted: S. cerevisiae bub3 mutant strain, at 50.0 µM, active compounds read high. An outline of the steps:
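Mutant yeast screening strain plus compound; vehicle-treated cultures serve as the 0% inhibition reference.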

Assay [6] can be described thus: NCI Yeast Anticancer Drug Screen. Data for the mlh1 rad18 strain (AID 175). To be noted: S. cerevisiae mlh1 rad18 strain growth inhibition; at 50.0 µM; active compounds read high. The gist of the method:
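Test agents were incubated with a yeast strain of defined genotype (DNA damage repair defect). Inhibition of growth was derived by comparison with vehicle-exposed cultures.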

Regarding `Cc1nc2ccc(Cl)cc2c(Cl)c1CCCl`, the growth inhibition in assay [1] was 12.1%; in assay [2], 6.5%; in assay [3], -19.9%; in assay [4] it was -8.15%; in assay [5] it was 31.5%; in assay [6] it was 13.8%.
With `O=[N+]([O-])c1cnc(N(CCO)CCO)s1`, the growth inhibition is 30.4% in assay [1]; -25.4% in assay [2]; 0.1% in assay [3]; 37.8% in assay [4]; -11.5% in assay [5]; 16.4% in assay [6].
For `CCOC(=O)C(NC(=S)Cc1ccccc1)C(=O)OCC`, the growth inhibition in assay [1] was 10.1%; in assay [2] it was -2.85%; in assay [3] it was -4.8%; in assay [4] it was -5.7%; in assay [5] it was 9.75%; in assay [6] it was -0.35%.
Regarding `CNC(=O)OCc1c(COC(=O)NC)c(-c2ccc(F)cc2)n2c1CCC2`, the growth inhibition was 23.8% in assay [1]; 12.7% in assay [2]; -15.9% in assay [3]; 18.7% in assay [4]; 7.55% in assay [5]; 52.6% in assay [6].
For the compound `c1ccc(-c2n[nH]c(-c3[nH]nc(-c4ccccc4)c3-c3ccccc3)c2-c2ccccc2)cc1`, the growth inhibition in assay [1] was -12.2%; in assay [2], 15.3%; in assay [3] it was -12%; in assay [4], 5.15%; in assay [5], 7.35%; in assay [6] it was 8.2%.
Turning to `CCOC(=O)c1nc2ccccc2c(=O)n1NC(=S)Nc1ccc(Cl)cc1`, the growth inhibition in assay [1] was -40.4%; in assay [2], 5.95%; in assay [3], -1.2%; in assay [4], 8.8%; in assay [5], -4.15%; in assay [6], -15%.
In the case of `COc1ccccc1OCC(COC(=O)Nc1ccccc1)OC(=O)Nc1ccccc1` (centres undefined), the growth inhibition in assay [1] was -44.2%; in assay [2] it was -27.2%; in assay [3], -30.4%; in assay [4] it was -0.6%; in assay [5], -17.6%; in assay [6], -17.8%.
Regarding `CC(=O)C(CCC(=O)O)(CCC(=O)O)c1ccccc1`, the growth inhibition in assay [1] was 2%; in assay [2], 21.6%; in assay [3], 5.3%; in assay [4], -49.4%; in assay [5] it was 13.7%; in assay [6], 20.2%.
As to `CCOC(=O)C1(C)CCCC1=O` (centres undefined), the growth inhibition was 13.8% in assay [1]; -8.6% in assay [2]; 3.95% in assay [3]; 6.95% in assay [4]; 2.6% in assay [5]; -0.4% in assay [6].
`CNc1ncnc2nc(C)c(C)nc12`: the growth inhibition in assay [1] is -14.1%; in assay [2], 35.6%; in assay [3] it was -7.4%; in assay [4] it was 8.4%; in assay [5], -6.05%; in assay [6] it was 18.7%.
Consider `COc1cc(-c2ccc(Br)[nH]2)[nH]c1C=NCC(C)C`, for which the growth inhibition in assay [1] is 78.5% (active); in assay [2] it was 78.5% (active); in assay [3], 78.8% (active); in assay [4], 78.2% (active); in assay [5], 69%; in assay [6], 86.7% (active).
As to `Cc1ccc(S(=O)(=O)Oc2c(Cl)cc(Cl)cc2Cl)cc1`, the growth inhibition is -2.4% in assay [1]; 9.35% in assay [2]; 26.4% in assay [3]; -19.1% in assay [4]; 24.8% in assay [5]; 29.8% in assay [6].
As for `NC(Cc1c[nH]c2ccc(F)cc12)C(=O)O` (centres undefined), the growth inhibition in assay [1] was -4.35%; in assay [2] it was -17.5%; in assay [3], -29.8%; in assay [4] it was -37%; in assay [5], -14.4%; in assay [6] it was 4.15%.
With `c1cnn(C23C4C5C6C4C2C6C53)c1` (centres undefined), the growth inhibition in assay [1] is -24.4%; in assay [2], -26.6%; in assay [3] it was -18.7%; in assay [4], -20.5%; in assay [5] it was -32.5%; in assay [6], -38.6%.
Take `Fc1cccc(C(Nc2nncs2)Nc2nncs2)c1`: the growth inhibition in assay [1] was 14.1%; in assay [2], -0.1%; in assay [3], -1.7%; in assay [4] it was -11.6%; in assay [5] it was -3.8%; in assay [6], -4.35%.
For the compound `O=S(=O)(O)c1cc(S(=O)(=O)O)c2c(Nc3ccnc4ccccc34)ccc(S(=O)(=O)O)c2c1`, the growth inhibition was -8.25% in assay [1]; -1.3% in assay [2]; -19.2% in assay [3]; 3.6% in assay [4]; -8.45% in assay [5]; 13.8% in assay [6].
On to `CC(=O)Nc1cccc([N+](=O)[O-])c1`, for which the growth inhibition in assay [1] is 8.25%; in assay [2] it was -10.3%; in assay [3], 8.65%; in assay [4], -7.85%; in assay [5], -2.7%; in assay [6], -19.6%.
Take `O=C(OCc1ccccc1CN1CCOCC1)c1ccccc1`: the growth inhibition in assay [1] is 2.55%; in assay [2], 16.4%; in assay [3], 9.5%; in assay [4], -11.9%; in assay [5], -15.8%; in assay [6], 8.3%.
With `CC(C)(C)c1ccc(Sc2cccc3c2C(=O)c2c(Cl)cccc2C3=O)cc1`, the growth inhibition in assay [1] was -11.3%; in assay [2] it was -4.1%; in assay [3], -27.1%; in assay [4], -8.1%; in assay [5] it was 0.55%; in assay [6], -0.85%.
As to `O=C1NC(=S)S/C1=C\c1c(Cl)cccc1Cl`, the growth inhibition in assay [1] was 56.9%; in assay [2], 19%; in assay [3], 61.1%; in assay [4] it was 16.9%; in assay [5] it was 27.9%; in assay [6], 60.4%.
For `CC(=O)OCC1OC(n2cc(C)c(=O)[nH]c2=O)C(NC(=O)C(Cl)(Cl)Cl)C(OC(C)=O)C1OC(C)=O` (centres undefined), the growth inhibition in assay [1] is 6.3%; in assay [2] it was -4.6%; in assay [3] it was 2.75%; in assay [4], 0%; in assay [5] it was 0%; in assay [6], 2.3%.
In the case of `CCOC(=O)C(C#N)(Cc1c(-c2ccccc2)[nH]c2ccccc12)NC(C)=O` (centres undefined), the growth inhibition was -4.25% in assay [1]; 0.75% in assay [2]; 4.85% in assay [3]; -14.6% in assay [4]; 7.9% in assay [5]; 6.15% in assay [6].
Regarding `CSC(=N\N=C(/C)c1ccc(Br)cc1)/N=C/N(C)C`, the growth inhibition was 46.2% in assay [1]; 23.2% in assay [2]; 55.5% in assay [3]; 19% in assay [4]; 28.1% in assay [5]; 31.7% in assay [6].
On to `O=C(NN1C(=O)C(Cl)C1c1ccc([N+](=O)[O-])cc1)c1ccccc1O` (centres undefined), for which the growth inhibition in assay [1] is -16.2%; in assay [2] it was -19.2%; in assay [3], -35.7%; in assay [4], -6.45%; in assay [5], -26%; in assay [6], -20.1%.
Take `COc1ccc(C(c2cc3c(cc2O)OCO3)N2CCN(C(c3cc4c(cc3O)OCO4)c3ccc(OC)cc3OC)CC2)c(OC)c1` (centres undefined): the growth inhibition in assay [1] is -15.1%; in assay [2] it was 1.55%; in assay [3] it was 30.2%; in assay [4] it was 23.1%; in assay [5], -11.9%; in assay [6] it was 3.45%.
Take `CSc1nc(NC2OC(CO)C(O)C(O)C2O)c(I)c(=O)n1C` (centres undefined): the growth inhibition in assay [1] is 3.15%; in assay [2] it was 1.85%; in assay [3], -5.3%; in assay [4] it was -6.25%; in assay [5] it was -1.75%; in assay [6], 27.7%.
For `O=C1[C@@H](c2ccc(Cl)cc2)[C@H]2CC=C[C@H]2N1O`, the growth inhibition was 8.65% in assay [1]; -21.4% in assay [2]; -13.8% in assay [3]; 15.4% in assay [4]; -13.4% in assay [5]; -2.25% in assay [6].
On to `Nc1nnc(-c2ccc(Br)cc2)o1`, for which the growth inhibition was 3.05% in assay [1]; -16.9% in assay [2]; -14.2% in assay [3]; -5% in assay [4]; -25.9% in assay [5]; 5% in assay [6].
For the compound `COc1cc2c(oc(=O)c3c4occc4cc(OC)c23)c2cccc(OCc3ccccc3)c12`, the growth inhibition in assay [1] was 2%; in assay [2] it was 14.9%; in assay [3], -11.8%; in assay [4] it was 8.35%; in assay [5] it was -20.9%; in assay [6], 3.85%.
In the case of `COC1=C(C(=O)c2ccc(OC)c(OC)c2)COC1=O`, the growth inhibition in assay [1] was -8.4%; in assay [2] it was -13.3%; in assay [3] it was -4.5%; in assay [4], -4.4%; in assay [5] it was 31.4%; in assay [6], 7.15%.
Regarding `CCCCN(CCCC)CC(O)c1cc(-c2ccc(Cl)c(Cl)c2)nc2c(Cl)cc(Cl)cc12` (centres undefined), the growth inhibition in assay [1] was 28.3%; in assay [2] it was 31.1%; in assay [3], -15.7%; in assay [4], 11.6%; in assay [5], -15.5%; in assay [6], -11.8%.
As for `Cn1c(=O)oc2cc(Br)ccc21`, the growth inhibition is -8.9% in assay [1]; 0.7% in assay [2]; -3.1% in assay [3]; 18.9% in assay [4]; 23% in assay [5]; -67.8% in assay [6].
For `CC(C)C(=O)OCc1ccc(Cl)cc1`, the growth inhibition in assay [1] was 29.8%; in assay [2], 38.3%; in assay [3] it was 21.8%; in assay [4], 12.1%; in assay [5], 26.8%; in assay [6], 17.4%.
As for `COc1ccc(-c2nnc(Cl)o2)cc1`, the growth inhibition in assay [1] was -1.95%; in assay [2], 14.8%; in assay [3], -6.75%; in assay [4] it was -25.9%; in assay [5] it was -21.1%; in assay [6] it was -0.5%.
Turning to `NC1=NN(S(=O)(=O)c2ccc(Cl)cc2)CC1`, the growth inhibition in assay [1] was -14.7%; in assay [2], -6.25%; in assay [3] it was -8.75%; in assay [4], -21.7%; in assay [5] it was -3.3%; in assay [6], 5.95%.
In the case of `CCC(=O)c1cccc(-c2ccccc2)c1C`, the growth inhibition in assay [1] was 7%; in assay [2], -13.5%; in assay [3], -2.5%; in assay [4], 4.25%; in assay [5], 11.7%; in assay [6], 11.5%.
Consider `CC(C)=CCNc1ccccc1`, for which the growth inhibition in assay [1] was -11.3%; in assay [2] it was -24.1%; in assay [3], 1.7%; in assay [4] it was 17.4%; in assay [5], 1.05%; in assay [6], -7.3%.
`CCC1(CC)OC(=O)C(=O)N1N(C)C`: the growth inhibition in assay [1] was -16.9%; in assay [2], -0.8%; in assay [3], -13.9%; in assay [4], -15.2%; in assay [5], -10.9%; in assay [6], -13.7%.
As for `CC(O)CN=Cc1ccccc1` (centres undefined), the growth inhibition in assay [1] is -16.6%; in assay [2], 21.9%; in assay [3], -11.2%; in assay [4], -41.4%; in assay [5], -11.5%; in assay [6], -18.8%.
